For 40 compounds, growth results are on record in PubChem BioAssay (NCI).

About 83,000 compounds went through this panel and 20% of them were active in at least one assay; those are over-represented in the sample as a whole.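 Method: cells in 96-well plates; compound added at one concentration; 48 h incubation; percent growth measured; values under 10 scored active.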 Values without a mark were called inactive. Activity calls are given as the source filed them.

The test concerns SK-OV-3 ovarian. As to the kind of experiment: NCI-60 one-dose screen, 48 h (100 = growth as untreated, 0 = no growth, -100 = all killed). To be noted: 10 µM unless noted. As to the method:
Growth inhibition of the SK-OV-3 human tumor cell line is measured as a screen for anti-cancer activity. Cells are grown in 96 well plates and exposed to the test compound for 48 hours. Compounds are tested at a single concentration, which is 10^-5 M for most compounds. The reported endpoint is percent growth (GI% or GIPRCNT), where numbers from 0 - 100% represent growth inhibition, and numbers from -100% - 0 represent cell death. For example, a value of 40 represents 60% growth inhibition. A value of 0 means no net growth occurred over the course of the experiment. A value of -40 indicates 40% of cells at the beginning of the experiment died by the end of the experiment. A value of -100 means all cells are dead at the end of the experiment.
NCI-60 Human Tumor Cell Lines Screen was performed using the standard one-dose NCI protocol, which is described in more detail at https://dtp.cancer.gov/discovery_development/nci-60/default.htm.
Compounds with GIPRCNT values below 10 were considered active. Activity score was based on GIPRCNT using the following formula: […]
Score is 0 for GIPRCNT values of 100 or above, 50 for GIPRCNT values of 0, and 100 for GIPRCNT values of -100.
`CCCCCOc1ccc(/C=N/Nc2cc(C)nc3ccc(Br)cc23)cc1`: the growth was 102%.

`COc1ccc2c(/C=C3/C(=O)NC(=S)NC3C)cc(=O)oc2c1` (stereo not given): the growth was 100%.

In the case of `COc1cccc(CNCCN2C(=O)c3ccc4c5c(ccc(c35)C2=O)C(=O)N(CCNCc2cccc(OC)c2)C4=O)c1`, the growth is 114%.

As for `COC(=O)CCCCCCCCC1(C)C=CC(C(C)O)=CC1` (stereo not given), the growth was 110%.

As to `COc1ccc2c(Nc3ccc(NS(C)(=O)=O)cc3)c3ccccc3nc2c1`, the growth is 20.5%.

Turning to `Cc1cn(-c2cc(C(=O)Nc3cccc(C#Cc4cccc5[nH]nc(N)c45)c3)cc(C(F)(F)F)c2)cn1`, the growth was 72.6%.

Take `CC(C)CCSc1nc(NNC(N)=O)c(C#N)c(-c2ccccc2)n1`: the growth was 107%.

Turning to `CC1=NNC(=O)C1CCC(=O)N/N=C(\C)c1ccc2ccccc2c1` (stereo not given), the growth was 126%.

`Cc1ccccc1CNc1ccc(N2CCOCC2)cc1`: the growth is 131%.

For the compound `COc1cc2nc(Cc3ccc(C)cc3)[nH]c(=O)c2cc1OC`, the growth is 113%.

For the compound `Nc1nnc(C(=O)c2cnc3n(c2=O)CCCCC3)s1`, the growth is 101%.

Turning to `CC(=O)OC1CCC2(C)C(CCC3C4CC=C(C(C)=O)C4(C)OC(=O)CC32)C1` (stereo not given), the growth was 109%.

On to `C=C1C(=O)O[C@H]2[C@H]1CC/C(COC(=O)NCCc1c[nH]c3ccc(Cl)cc13)=C\CC[C@@]1(C)O[C@@H]21`, for which the growth is 96.4%.

For the compound `NS(=O)(=O)c1cccc(NC(=O)C(=O)C2C(=O)Nc3ccccc32)c1` (stereo not given), the growth was 106%.

Consider `FCc1nc2nc(Cl)c(Cl)nc2[nH]1`, for which the growth is 97.1%.

With `NC(=S)N/N=C(\c1ccc(Cl)cc1)C1CC1`, the growth was 92.8%.

In the case of `COc1ccc(/C=C/C(=O)c2ccc(OC)c(OC)c2)cc1O`, the growth is 104%.

With `COc1cc2nc(-c3ccc(C(F)(F)F)cc3)cc(OCCCN3CCCCC3)c2cc1OC`, the growth was 77.8%.

For `C[C@H]1[C@H](C)CC[C@]2(CO)CC[C@]3(C)C(=CC[C@@H]4[C@@]5(C)CCCNC(C)(C)[C@@H]5CC[C@]43C)[C@H]12`, the growth was 69.6%.

Regarding `CCCCCCCCCCCCCCCC(=O)OC[C@@]1(O)C[C@@]23CC[C@@H]4C(C)(C)[C@H](O)CC[C@@]4(C)[C@@H]2CC[C@H]1C3`, the growth is 97.1%.

For the compound `COc1ccc(C(=O)c2cc3c(N)c(C(=O)Nc4cccc(Cl)c4)sc3nc2C)cc1`, the growth was 44%.

Regarding `CCCCCN1C=C/C(=C\C(=O)N(C)c2ccc(Br)cc2)c2ccccc21`, the growth was 96.8%.

Regarding `CCC(C)C(N)C(=O)NNc1n[nH]c(=S)n1N` (stereo not given), the growth was 99.3%.

For the compound `COc1cc2oc(-c3cccc(C(=O)Nc4ccc(Cl)cc4)c3)cc(=O)c2c(OC)c1OC`, the growth is 33.6%.

Consider `COc1cc(C2CC(c3cccc(Nc4ccncc4)c3)=NN2c2ccc(Cl)cc2)cc(OC)c1OC` (stereo not given), for which the growth was 64.5%.

For `CCOC(=O)c1c(SC)nn(-c2cc(=O)[nH]c3ccc(Br)cc23)c1N`, the growth was 98.5%.

As for `O=C(N/N=C/c1cccnc1)c1ccccc1Nc1cccc(C(F)(F)F)c1`, the growth was 80.3%.

As to `Cc1[nH]n(-c2cccc(Cl)c2)c(=O)c1/C=C1\C=Nc2ccc(Br)cc21`, the growth was -25% (active).

For the compound `CN1C(=O)N(C)[C@H]2NC(NN)=N[C@H]21`, the growth is 121%.

For `CCN(CC)CCOC(COc1cc(C)cc(C)c1)COc1cc(C)cc(C)c1`, the growth was 67.1%.

For `CCSc1ccc2c(c1)N(CCCN1CCN(C)CC1)c1ccccc1S2`, the growth was 78.7%.

Consider `Cc1ccc(C2CC(c3cccc(Nc4ccncc4)c3)=NN2c2ccccc2)cc1` (stereo not given), for which the growth was -31.4% (active).

In the case of `CCCCCCC/C=C/[C@H]1O[C@]2(O)C(=O)C=C3C[C@@H](O[C@@H]4O[C@H](CO)[C@@H](O)C(O)[C@@H]4O)C[C@@H]3[C@H]2C=C1C` (stereo not given in full), the growth is 57.6%.

In the case of `O=[N+]([O-])c1cccc(-c2nc(-c3ccc(Cl)cc3Cl)cn2-c2ccccc2)c1`, the growth was 33.4%.

Turning to `COc1ccccc1N1CCN(C(=O)c2ccc3nc(NC(=O)c4ccc(NCCc5ccccc5)c([N+](=O)[O-])c4)sc3c2)CC1`, the growth is 92.4%.

As to `c1cnc2nc3c(cc2c1)oc1ccccc13`, the growth is 121%.

For `CN1CCN(CC#CCNC(=O)[C@]23CCC(C)(C)C[C@H]2C2=CC[C@@H]4[C@@]5(C)Cc6c([nH]c7ccccc67)C(C)(C)[C@@H]5CC[C@@]4(C)[C@]2(C)CC3)CC1`, the growth is 87.1%.

In the case of `O=C1NC(=O)C(=Cc2cn(Cc3ccccn3)c3ccccc23)C(=O)N1`, the growth was 89.8%.

Consider `Cn1c(COC(=O)NCCn2ccnc2)nc2c(N3CCOCC3)nc(-c3ccccc3)nc21`, for which the growth was 50.2%.

Take `CC(N)C(=O)NNc1n[nH]c(=S)n1N` (stereo not given): the growth was 109%.
